± gives the standard deviation of the averaged measurements. Of roughly 5,400 targets only a part is listed; those with the largest changes were picked by preference.
Molecular target: T1, UniProt P35613|P35613-2
T1 sequence (whole entry): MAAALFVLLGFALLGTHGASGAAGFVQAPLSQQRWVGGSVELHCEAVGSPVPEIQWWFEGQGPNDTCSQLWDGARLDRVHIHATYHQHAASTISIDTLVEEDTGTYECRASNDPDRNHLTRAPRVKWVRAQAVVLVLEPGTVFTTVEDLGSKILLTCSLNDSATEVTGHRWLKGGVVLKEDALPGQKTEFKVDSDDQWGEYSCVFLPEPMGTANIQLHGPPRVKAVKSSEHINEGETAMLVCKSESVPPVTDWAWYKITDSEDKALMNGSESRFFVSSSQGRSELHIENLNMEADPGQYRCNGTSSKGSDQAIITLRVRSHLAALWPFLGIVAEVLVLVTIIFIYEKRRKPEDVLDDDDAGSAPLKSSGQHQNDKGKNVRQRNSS
Test: NP40-soluble protein abundance relative to vehicle (solubility fold change) (ratio); higher = more soluble protein in presence of GTP
Procedure: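 Solubility proteome profiling in Jurkat crude lysate. Lysate was treated with Mg-GTP (0.1-10 mM) for 10 min at room temperature and 3 min at 37 °C, then solubilised with 0.8% NP40 and benzonase, followed by ultracentrifugation. Proteins were quantified by TMT10 LC-MS/MS; the value is the NP40-soluble abundance relative to the NP40-processed vehicle, from 3 independent experiments.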

## Nc1nc2c(ncn2[C@@H]2O[C@H](COP(=O)(O)OP(=O)(O)OP(=O)(O)O)[C@@H](O)[C@H]2O)c(=O)[nH]1 [guanosine triphosphate]
concentration: 0.1mM
  NP40-soluble protein abundance: 0.873 ± 0.045
concentration: 0.5mM
  NP40-soluble protein abundance: 0.877 ± 0.074
concentration: 1mM
  NP40-soluble protein abundance: 0.91 ± 0.042
concentration: 2mM
  NP40-soluble protein abundance: 0.881 ± 0.081
concentration: 4mM
  NP40-soluble protein abundance: 0.878 ± 0.062
concentration: 6mM
  NP40-soluble protein abundance: 0.91 ± 0.087
concentration: 8mM
  NP40-soluble protein abundance: 0.872 ± 0.099
concentration: 10mM
  NP40-soluble protein abundance: 0.881 ± 0.065

Source: the supplement of paper PMC6411743
